An excerpt weighted towards active compounds, which were near 21% of everything screened.
Shiga toxin inh: blocks Shiga toxin action in Vero cells. Vero cells, Shiga toxin protein synthesis inhibition reporter. inhibition, % at 38.7 µM. 290,000 compounds, 9.2% hits. AID 2315; in the data active = inhibition mostly above about 28%, no sharp cut-off; inactive = mostly below about 43%; also: 0% is about no effect
Pf growth 48h: P. falciparum growth inhibition at 48 hours (one generation); P. falciparum luciferase growth in erythrocytes, 48 h; AID 504832; 310,000 compounds, 5.9% hits; Potency, µM (highest dose often 28.7 µM), without a hit: top-dose activity change, negative = inhibition, usual class: inhibitors; also: potency is read from the fitted curve at half-maximal effect; % is scaled to controls: 0 for no effect and ±100 for the full control effect
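First compound was added to culture medium, then infected red cells at 0.1% parasitemia and 2% hematocrit (final). After incubation at 37 C under 5% CO2, luciferase detection reagent was dispensed and light output recorded.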
Pf growth 96h: P. falciparum growth inhibition at 96 hour, primary screen for plastid delayed-death inhibitors. 320,000 compounds, 6.9% hits. Potency, µM (titrated, usually from 28.7 µM), without a hit: at the top dose activity change, negative = inhibition, usual class: inhibitors. P. falciparum luciferase reporter growth, 96 h; also: potency is read from the fitted curve at half-maximal effect; % is scaled to controls: 0 for no effect and ±100 for the full control effect
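96 h incubation, 37 C, 5% CO2, of luciferase-reporter P. falciparum-infected RBCs (2% hematocrit, 0.05% parasitemia final) with test compounds; endpoint luminescence.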
Cycloheximide cs: counter-screen hit for Shiga toxin inhibitors, cycloheximide; AID 2314; max response, %; cell reporter, cycloheximide protein synthesis inhibition counterscreen; 300,000 compounds, 12% hits; in the data active = max response mostly above about 13%, no sharp cut-off; inactive = mostly below about 14%; also: read at 38.3 µM for the half of the compounds with a filed dose; 0% is about no effect
NS1 inh: blocks influenza NS1 protein function | Potency, µM (doses to about 46.1 µM), for inactives: top-dose activity, positive = more growth | 270,000 compounds, 0.4% hits; calls by dose curve; also: potency is read from the fitted curve at half-maximal effect; actives are rising curves; nearly all actives have a fitted effect of over 50% in size
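A cell-based growth assay was used: compounds that relieve NS1-induced slow growth of budding yeast raise OD600. Assay medium was yeast nitrogen base with ammonium sulphate and -URA supplement, pH 6.0, with 2% galactose.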
Active calls of the source: *; i = inactive; ? = inconclusive; . = no result shown; + = active, no number; [ ] = dose if it differs, or a comment. Unless noted, calls follow the shape of the dose curve; as a rule, active = well fitted inhibition curve with a large enough effect; inconclusive = small, poorly fitted or top-dose-only effect, or another doubt; inactive = no such curve, though single readings can be large or run the other way.

SMILES | Shiga toxin inh | Pf growth 48h | Pf growth 96h | Cycloheximide cs | NS1 inh
COc1ccc2cc(C(=O)C3CCCN(C(=O)/C=C/c4ccccn4)C3)ccc2c1 (stereo unspecified) | -6 | -1% | ? | 1 | 4%
CCOc1ccccc1/C=N/NC(=O)CNC(=O)c1cccs1 | 13 | -2% | 16% | -4 | .
COc1ccc(N2CCN(S(=O)(=O)c3ccc(-n4cnnn4)c(C)c3)CC2)cc1 | -10 | 8% | 23% | -2 | 2%
COc1ccc(N2CCN(c3cc(C)c4ccc(O)cc4n3)CC2)cc1 | 17 | 13µM* | 126% | 1 | -31%
CN(Cc1nccs1)C(=O)C1CCC(=O)N(CCCc2ccccc2)C1 (stereo unspecified) | 7 | 16% | ? | 1 | -1%
COc1cccc(C(=O)Nc2nnc(S(=O)(=O)N(C)Cc3ccccc3)s2)c1 | -2 | 0% | ? | -9 | 4%
COc1ccc(C)cc1NC(=O)c1cc(S(=O)(=O)N2CCOCC2)cn1C | -7 | -21% | 11% | -1 | -7%
CN1CCN(c2ccc(NC(=O)N3CCc4ccccc43)cc2)CC1 | 20 | 124% | 264% | 18* | 5%
COc1ccc(N(C)C(=O)CN(C)S(=O)(=O)c2ccc3c(c2)c(=O)n(C)c(=O)n3C)c(OC)c1 | -2 | -13% | ? | -1 | 0%
CCn1c(C)nc2cc(C(=O)NNC(=S)Nc3ccc(F)cc3)ccc21 | 58* | 129% | 89% | 31* | -5%
Cc1ccc(S(=O)(=O)N(C)C)cc1NC(=O)c1cccnc1Oc1ccccc1 | -5 | -11% | -1% | -1 | 3%
Cc1ccc(COc2cccc(/C=N/NC(=O)c3nnn(-c4nonc4N)c3C)c2)cc1 | 39 | -2% | 18% | 15* | 7%
COc1cccc(CN(C)C(=O)CN2C(=O)NC(c3ccccc3)(c3ccccc3)C2=O)c1 | . | 10µM* | 10µM* | . | .
Cc1ccc(NC(=O)c2ccco2)c(NC(=O)Cc2cccs2)c1 | 12 | 12% | . | 1 | -2%
CN(C(=S)NC(=O)c1ccccc1)C1CCCCC1 | 34* | ? | ? | 15* | 0%
CCOc1ccc(N=C2NC(=O)SC2CC(=O)OC)cc1 (stereo unspecified) | 9 | 44% | -2% | -3 | -2%
COc1ccc(CN2CCNC(=O)C2CC(=O)NC2CCC2)c(OC)c1 (stereo unspecified) | -2 | 7% | 15µM* | -2 | 10%
CN(CC(=O)Nc1ccc(Cl)c(C(F)(F)F)c1)C(=O)CC1Sc2ccccc2NC1=O (stereo unspecified) | -1 | ? | ? | -1 | 0%
Cc1ccc(-c2nc3sc4c(c3c(=O)n2N)CCCC4)cc1 | 38 | . | 7.4µM* | 59* | 7%
O=C(C1CCC1)N1CCc2cc(S(=O)(=O)NCc3ccco3)ccc21 | 49 | -4% | -24% | 35* | 3%
Cc1ccc(NC(=O)NCCCc2ccccc2)cc1 | 83* | -22% | 1% | 35* | -71%
O=C(Cn1nnc2ccccc21)NCc1ccccc1 | 64* | 299% | -4% | 60* | 4%
Cc1[nH][nH]c(=O)c1N=Nc1ccccc1C#N | 40 | -18% | 23% | 50* | .
CCOC(=O)c1c(C)[nH]c(C(=O)OCC(=O)NC(C)(C)C)c1C | 10 | 47% | 16% | 23* | -1%
Cc1ccc(NC(=O)N2CCc3ccccc3C2)cc1 | 58* | . | 206% | 48* | -52%
SMILES | Shiga toxin inh | Pf growth 48h | Pf growth 96h | Cycloheximide cs | NS1 inh
Cc1ccc(C)c(NC(=S)NCc2ccc3c(c2)OCO3)c1 | -4 | -11% | 2% | -1 | -21%
COc1ccc(OC)c(C2CC(=O)N3CN(c4cccc(Cl)c4)CSC3=C2C#N)c1 (stereo unspecified) | 4 | . | 7.4µM* | 1 | -11%
CC(=O)Oc1ccc(C(=O)NCCc2ccccc2)cc1 | 36 | 364% | 5% | 15* | .
COc1ccc(N2CCC(CNC(=S)Nc3cc(C)cc(C)c3)C2)cc1 (stereo unspecified) | 15 | 9.3µM* | ? | 8 | 4%
O=C1/C(=C/c2cccc3ccccc23)CCCc2ccccc21 | 51* | 15% | 50% | 29* | -16%
COc1ccc(OC)c2sc(NC(=O)C3=COCCO3)nc12 | 29 | . | 33% | -1 | -10%
Cc1ccc(C(=O)Cn2nnc3ccccc32)cc1 | 66* | 137% | 12µM* | 38* | 2%
CCOc1ccccc1CNC(=O)c1cc2oc3ccccc3c2n1CC | -16 | . | 1.2µM* | 13 | 10%
Fc1ccc(OCCCCN2CCOCC2)cc1 | -3 | 15% | ? | -3 | .
COc1c(Cl)cc(Cl)cc1C(=O)n1nc(C)cc1C | 9 | -17% | 298% | -4 | 6%
COc1cc(OC)c2c(c1C(CCN1CCN(c3ccccc3)CC1)c1ccc(N(C)C)cc1)OC(=O)CC2c1ccc(N(C)C)cc1 (stereo unspecified) | 3 | . | . | 2 | .
Cc1cccc(OCCNC(=O)c2cncc(Br)c2)c1 | -3 | 9% | 4% | 6 | -16%
CC(C)C(=O)Nc1ccc(NC(=O)c2ccco2)cn1 | 14 | 106% | ? | 23* | 1%
CC1CC(C)CN(S(=O)(=O)c2cccc3cccnc23)C1 (stereo unspecified) | 7 | . | ? | 1 | -62%
O=C(NCC1CCN(S(=O)(=O)c2ccccc2)CC1)Nc1ccccc1 | 7 | ? | ? | 1 | 1%
Cc1c(C(c2ccccc2O)c2c(C)n(C)n(-c3ccccc3)c2=O)c(=O)n(-c2ccccc2)n1C | 14 | ? | 77% | -3 | -3%
COc1ccc(/C=N/Nc2nc(N3CCCCC3)nc(N3CCCCC3)n2)cc1[N+](=O)[O-] | -3 | ? | 47% | -2 | 4%
CC(c1ccccc1)n1c(Br)nc2c1c(=O)[nH]c(=O)n2C (stereo unspecified) | . | 11% | ? | -4 | 19%
Cc1cc(F)ccc1NC(=O)Nc1ccc2c(c1)OCO2 | 11 | 32% | -12% | 12* | 2%
CCN1CCN(c2cc(C(C)C)nc3c(-c4ccccc4)c(C)nn23)CC1 | -6 | ? | 15µM* | 0 | -3%
CN(C)S(=O)(=O)c1cccc(C(=O)Nc2n[nH]c(C(F)(F)F)n2)c1 | 0 | 11% | 15% | -4 | 3%
CCc1nc2ccc(C(=O)O)cc2nc1CC | 91* | 126% | 243% | 91* | 9%
CCc1ccc(OCc2nnc(SCC(=O)NC3CCCCC3)o2)cc1 | 47* | 42% | -22% | 20 | 1%
COc1ccc(-n2cnc3scc(-c4ccccc4)c3c2=O)cc1 | -16 | 31%[5.75 µM] | 47% | 5 | .
CCOC(=O)COc1nc(-c2ccccc2)cc(-c2ccco2)c1C#N | 14 | 9% | -1% | -1 | -7%
Cc1ccc(NC(=O)c2ccc(S(=O)(=O)C(F)F)cc2)c(C)c1 | + | 25% | -5% | 28* | -3%
CC(C)c1ccc(N=Nc2c(O)[nH]c(=O)[nH]c2=O)cc1 | 16 | 54% | 6% | 19 | 9%
COc1ccccc1CN1C[C@@H]2C[C@@H](c3ccccc3OC)N3CCC[C@@]23C1=O | 19 | ? | ? | 1 | 0%
O=C(CN1C(=O)NC2(CCCCCC2)C1=O)N1CCN(S(=O)(=O)c2ccccc2)CC1 | -10 | -1% | 1% | -2 | -3%
COc1ccc(S(=O)(=O)N2CCCCCC2)cc1NC(=O)CN(C)Cc1ccc2c(c1)OCO2 | . | 12µM* | ? | . | .

Assay outcomes deposited in PubChem by National Center for Advancing Translational Sciences (NCATS).
